Measured values from PubChem BioAssay.
Activity calls are given as the source filed them.

Legend:
[1] = tested on: Plasmodium falciparum Sir2 (PF13_0152, Sir2A); assay: pfSir2 binders on small-molecule microarrays, primary screen, biochemical, small-molecule microarray, 635 nm fluorescence (AID 1098); settings: small-molecule microarray binding, fluorescence 635 nm; higher = more signal;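 note: score merges spot fluorescence intensity with its signal-to-noise ratio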
[2] = small-molecule microarray binders of probe aDKK1, primary screen, biochemical, biotinylated probe, 635/667 nm fluorescence (AID 1099); settings: higher = more signal;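 note: score merges 667nm spot fluorescence with signal to noise across triplicate slides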
[3] = small-molecule microarray binders of probe aCHRDL2, primary screen, biochemical, biotinylated probe, 635/667 nm fluorescence (AID 1100); settings: higher = more signal
[4] = splicing luciferase reporter signal modulators, primary screen, spliceosome inhibition project, cell-based, HEK293, splice +/- reporter (AID 1101); settings: luminescence, 24 h, higher = more signal, called active from +8 up or from −8 down;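 note: HEK293 cells carrying a splicing-competent luciferase reporter gene; test concentration not given here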
[5] = molecular target: Fibroblast growth factor 10 (Homo sapiens) (UniProt O15520); assay: FGF10 binders on small-molecule microarrays, primary screen, biochemical, small-molecule microarray, 635 nm fluorescence (AID 1102); settings: FGF10 binding, fluorescence 635 nm, higher = more signal
[6] = tested on: glycogen synthase kinase-3 (GSK3A per assay name; protocol says GSK3B); assay: GSK3 binders on small-molecule microarrays, primary screen, biochemical, small-molecule microarray, 635 nm fluorescence, GSK3A (AID 1103); settings: small-molecule microarray binding, fluorescence 635 nm; higher = more signal; note: the record names both GSK3A and GSK3B
[7] = molecular target: Epidermal growth factor receptor (Homo sapiens) (UniProt P00533); assay: EGFR binders on small-molecule microarrays, primary screen, biochemical, small-molecule microarray, 635 nm fluorescence (AID 1104); settings: EGFR binding, higher = more signal;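 note: score merges 667 nm emission intensity with spot signal to noise over triplicate slides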
[8] = molecular target: Follistatin-related protein 3 (Homo sapiens) (UniProt O95633); assay: FSTL3 binders on small-molecule microarrays, primary screen, biochemical, small-molecule microarray, 635 nm fluorescence (AID 1105); settings: FSTL3 binding, higher = more signal;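 note: score merges emission near 667 nm and signal to noise per printed spot across three slides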
[9] = molecular target: Dickkopf-related protein 1 (Homo sapiens) (UniProt O94907); assay: DKK1 binders on small-molecule microarrays, primary screen, biochemical, small-molecule microarray, 635 nm fluorescence scan (AID 1106); settings: DKK1 binding, higher = more signal;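 note: score merges emission near 667 nm with signal to noise over three replicate slides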
[10] = tested on: Inhibin beta A chain (activin A); assay: INHBA (activin A) binders on microarrays, primary screen, biochemical, small-molecule microarray, 635 nm fluorescence scan (AID 1107); settings: small-molecule microarray binding, higher = more signal;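 note: mouse activin A protein probed at 4.33 µg/mL on printed slides; score merges bound-protein fluorescence near 667 nm with spot signal-to-noise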
[11] = tested on: Human papillomavirus type 1a protein E7 (residues 44-93); assay: HPV1a E7 fragment binders on microarrays, primary screen, biochemical, small-molecule microarray, residues 44-93, 635 nm fluorescence (AID 1108); settings: small-molecule microarray binding, fluorescence 635 nm; higher = more signal;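 note: E7 fragment applied at 1 µg/mL in TBST for 1 h at 4 C; score combines spot fluorescence with its signal to noise ratio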
[12] = modulators of HCV replicon luciferase signal, primary screen, HCV replication inhibitor project, Huh7 cells, luciferase reporter (AID 1109); settings: 48 h, higher = more signal;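 note: huh7 hepatoma cells harbouring a luciferase neomycin HCV replicon reporter; luciferase luminescence as measure of HCV replicon replication; test concentration not given here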
[13] = molecular target: Left-right determination factor 2 (Homo sapiens) (UniProt O00292); assay: LEFTY2 binders on small-molecule microarrays, primary screen, biochemical, small-molecule microarray, 635 nm fluorescence scan (AID 1110); settings: LEFTY2 binding, higher = more signal
[14] = molecular target: Calmodulin-1 (Homo sapiens) (UniProt P0DP23); assay: CALM1 binders on microarrays, EGTA buffer, profiling panel, biochemical, small-molecule microarray, Cy5-labelled CALM1 (AID 1111); settings: Cy5-CALM1 binding fluorescence, higher = more signal;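 note: labelled calmodulin applied in Tris saline Tween buffer holding calcium plus EGTA and DTT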
[15] = molecular target: Calmodulin-1 (Homo sapiens) (UniProt P0DP23); assay: calcium-bound CALM1 binders on microarrays, profiling panel, artefact control for SMM control-protein annotation, biochemical, small-molecule microarray, Cy5-labelled CALM1, plus calcium (AID 1112); settings: Cy5-CALM1 binding fluorescence, higher = more signal;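 note: score merges spot fluorescence with signal to noise from triplicate slides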
[16] = small-molecule microarray binders of probe aWnt5a, primary screen, biochemical, biotinylated probe, 635/667 nm fluorescence (AID 1113); settings: higher = more signal;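 note: score merges 667 nm fluorescence intensity with signal-to-noise per printed feature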
[17] = small-molecule microarray binders of probe aShh, primary screen, biochemical, biotinylated probe, 635/667 nm fluorescence (AID 1114); settings: higher = more signal;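 note: probe is biotin-labelled aShh protein from a stem cell growth factor screen; measures binding of labelled protein to compounds printed on the slide; score merges feature fluorescence at 667 nm with signal-to-noise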
[18] = small-molecule microarray binders of probe aNog, primary screen, biochemical, biotinylated probe, 635/667 nm fluorescence (AID 1115); settings: higher = more signal;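 note: probe is biotinylated aNog protein used at 0.15 µg/mL for 1 h at 4 C; z-score combines 667 nm fluorescence of each spot with its signal to noise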
[19] = molecular target: Torsin-1A-interacting protein 1 (Homo sapiens) (UniProt Q5JTV8); assay: LAP1 binders from COS7 cell lysate, primary screen, small-molecule microarray, 635/667 nm fluorescence (AID 1116); settings: COS7-hLAP1 lysate binding, 635 nm fluorescence, higher = more signal
[20] = molecular target: Alpha-bungarotoxin (Bungarus multicinctus) (UniProt P60615); assay: alpha-bungarotoxin binders on microarray, profiling panel, artefact control for SMM control protein annotation, biochemical, small-molecule microarray, Alexa647 label, 635/667 nm fluorescence (AID 1117); settings: alpha-BTX-A647 binding fluorescence, higher = more signal
Chain of Alpha-bungarotoxin (Bungarus multicinctus) (P60615 whole entry, looked up): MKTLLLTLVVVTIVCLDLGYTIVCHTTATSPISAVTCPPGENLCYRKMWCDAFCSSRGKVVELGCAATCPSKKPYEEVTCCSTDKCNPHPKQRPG

Chain of Epidermal growth factor receptor (Homo sapiens) (P00533 whole entry, looked up): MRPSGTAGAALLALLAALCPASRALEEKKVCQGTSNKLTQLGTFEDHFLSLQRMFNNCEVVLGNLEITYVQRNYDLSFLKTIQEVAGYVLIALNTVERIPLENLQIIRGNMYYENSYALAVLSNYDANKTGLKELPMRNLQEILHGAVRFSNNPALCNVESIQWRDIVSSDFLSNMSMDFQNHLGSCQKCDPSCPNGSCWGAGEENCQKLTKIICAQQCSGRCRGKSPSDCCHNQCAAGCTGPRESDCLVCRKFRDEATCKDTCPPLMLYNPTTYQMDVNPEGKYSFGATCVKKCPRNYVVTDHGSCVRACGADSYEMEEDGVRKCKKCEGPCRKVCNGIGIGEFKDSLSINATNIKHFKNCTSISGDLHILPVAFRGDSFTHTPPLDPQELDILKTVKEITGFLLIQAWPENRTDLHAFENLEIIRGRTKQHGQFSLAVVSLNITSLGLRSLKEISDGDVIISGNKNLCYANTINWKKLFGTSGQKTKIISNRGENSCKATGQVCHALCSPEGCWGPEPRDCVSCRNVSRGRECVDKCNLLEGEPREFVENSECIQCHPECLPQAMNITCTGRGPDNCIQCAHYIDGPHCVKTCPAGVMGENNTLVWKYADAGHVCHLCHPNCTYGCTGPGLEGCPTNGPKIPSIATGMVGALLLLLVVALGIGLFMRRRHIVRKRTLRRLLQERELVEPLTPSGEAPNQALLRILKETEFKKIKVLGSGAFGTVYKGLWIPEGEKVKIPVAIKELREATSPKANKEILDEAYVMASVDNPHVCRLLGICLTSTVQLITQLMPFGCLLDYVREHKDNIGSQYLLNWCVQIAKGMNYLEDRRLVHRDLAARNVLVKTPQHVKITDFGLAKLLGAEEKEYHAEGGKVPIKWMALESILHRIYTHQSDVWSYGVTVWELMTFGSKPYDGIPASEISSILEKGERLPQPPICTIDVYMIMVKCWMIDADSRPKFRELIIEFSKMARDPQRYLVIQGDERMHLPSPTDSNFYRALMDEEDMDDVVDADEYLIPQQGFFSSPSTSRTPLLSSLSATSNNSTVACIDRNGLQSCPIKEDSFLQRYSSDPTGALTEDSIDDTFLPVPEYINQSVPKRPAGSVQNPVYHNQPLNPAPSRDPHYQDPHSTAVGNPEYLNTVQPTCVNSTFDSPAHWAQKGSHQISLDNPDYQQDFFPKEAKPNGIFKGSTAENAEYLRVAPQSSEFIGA
Chain of Left-right determination factor 2 (Homo sapiens) (O00292 whole entry, looked up): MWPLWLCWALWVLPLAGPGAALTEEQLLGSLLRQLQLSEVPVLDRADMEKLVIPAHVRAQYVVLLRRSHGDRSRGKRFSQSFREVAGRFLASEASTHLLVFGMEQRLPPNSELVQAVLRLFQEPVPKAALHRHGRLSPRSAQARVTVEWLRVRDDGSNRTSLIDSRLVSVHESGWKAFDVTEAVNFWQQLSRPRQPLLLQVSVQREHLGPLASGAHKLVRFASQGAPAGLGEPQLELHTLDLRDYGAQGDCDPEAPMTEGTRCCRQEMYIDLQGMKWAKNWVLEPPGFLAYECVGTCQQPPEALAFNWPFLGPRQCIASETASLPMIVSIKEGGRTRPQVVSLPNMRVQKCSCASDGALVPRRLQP
Chain of Fibroblast growth factor 10 (Homo sapiens) (O15520 whole entry, looked up): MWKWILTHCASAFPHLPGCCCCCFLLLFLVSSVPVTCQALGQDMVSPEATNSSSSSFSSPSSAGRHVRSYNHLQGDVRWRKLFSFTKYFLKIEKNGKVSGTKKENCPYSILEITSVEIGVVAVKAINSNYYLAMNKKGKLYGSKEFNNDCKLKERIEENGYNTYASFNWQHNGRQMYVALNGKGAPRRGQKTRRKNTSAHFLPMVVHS
Chain of Follistatin-related protein 3 (Homo sapiens) (O95633 whole entry, looked up): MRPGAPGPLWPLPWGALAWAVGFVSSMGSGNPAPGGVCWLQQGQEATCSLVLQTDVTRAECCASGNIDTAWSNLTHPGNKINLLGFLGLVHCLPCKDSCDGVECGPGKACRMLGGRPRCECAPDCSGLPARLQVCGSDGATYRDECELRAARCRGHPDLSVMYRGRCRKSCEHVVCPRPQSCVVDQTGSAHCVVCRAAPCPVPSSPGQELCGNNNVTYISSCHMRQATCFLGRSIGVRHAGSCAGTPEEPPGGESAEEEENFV
Chain of Torsin-1A-interacting protein 1 (Homo sapiens) (Q5JTV8 whole entry, looked up): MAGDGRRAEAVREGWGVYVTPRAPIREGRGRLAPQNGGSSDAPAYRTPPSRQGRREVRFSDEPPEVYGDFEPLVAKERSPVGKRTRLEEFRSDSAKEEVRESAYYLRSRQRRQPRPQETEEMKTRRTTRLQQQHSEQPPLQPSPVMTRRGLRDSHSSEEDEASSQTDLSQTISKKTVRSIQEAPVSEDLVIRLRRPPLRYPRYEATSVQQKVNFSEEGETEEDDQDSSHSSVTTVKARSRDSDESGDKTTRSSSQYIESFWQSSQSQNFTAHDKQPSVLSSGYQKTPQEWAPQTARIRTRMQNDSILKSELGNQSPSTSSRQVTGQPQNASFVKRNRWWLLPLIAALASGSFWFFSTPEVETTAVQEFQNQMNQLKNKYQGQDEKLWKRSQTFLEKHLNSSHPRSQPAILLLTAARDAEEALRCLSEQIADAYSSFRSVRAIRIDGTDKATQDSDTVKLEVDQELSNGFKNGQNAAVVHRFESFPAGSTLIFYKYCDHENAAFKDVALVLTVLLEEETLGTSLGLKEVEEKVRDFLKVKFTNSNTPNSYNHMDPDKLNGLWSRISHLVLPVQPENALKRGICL
Chain of Dickkopf-related protein 1 (Homo sapiens) (O94907 whole entry, looked up): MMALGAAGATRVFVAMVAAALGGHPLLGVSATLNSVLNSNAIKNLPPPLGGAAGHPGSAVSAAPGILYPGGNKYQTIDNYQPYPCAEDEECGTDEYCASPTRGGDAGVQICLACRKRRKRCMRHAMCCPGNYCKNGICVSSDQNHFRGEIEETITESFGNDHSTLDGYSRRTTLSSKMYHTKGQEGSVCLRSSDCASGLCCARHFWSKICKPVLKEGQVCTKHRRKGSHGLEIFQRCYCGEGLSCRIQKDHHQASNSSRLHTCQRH

Row | Compound | composite z-score [1] | composite z-score [2] | composite z-score [3] | z-score [4] | composite z-score [5] | composite z-score [6] | composite z-score [7] | composite z-score [8] | composite z-score [9] | composite z-score [10] | composite z-score [11] | z-score [12] | composite z-score [13] | composite z-score [14] | composite z-score [15] | composite z-score [16] | composite z-score [17] | composite z-score [18] | composite z-score [19] | composite z-score [20]
1 | C#CCCCON=C1C[C@@H](O)[C@@H](O)[C@@H]2[C@@H]3C(=O)N(C[C@@H]4CCCO4)C(=O)[C@@H]3CC[C@@H]12 | 0.44 | -0.244 | -0.362 | -0.28 (inactive) | 0.732 | 0.223 | 0.469 | 0.67 | 0.449 | 0.397 | 0.578 | 0.367 | 0.386 | -0.358 | -0.129 | -0.0865 | -0.153 | 0.223 | -0.0438 | 0.506
2 | CC(C)(C)N1C(=O)[C@H]2[C@H]3[C@H](O)[C@H](O)CC(=NNC(=O)OCc4ccccc4)[C@@H]3CC[C@H]2C1=O | -0.106 | -0.348 | -0.518 | 0.305 (inactive) | 0.487 | 0.554 | 0.251 | 0.376 | 0.455 | -0.337 | 0.594 | 0.508 | 0.432 | -0.213 | -0.412 | -0.0721 | -0.399 | -0.137 | 0.505 | 0.162
3 | C#CCCCON=C1[C@H]2CCn3c(=O)n([C@@H](CC)c4ccccc4)c(=O)n3[C@H]2[C@H](O)[C@@H]2O[C@H]12 | 1.1 | -0.175 | -0.317 | 6.03 (inactive) | 0.581 | -0.51 | 0.179 | 0.34 | 0.209 | 0.228 | -0.194 | -3.43 | 0.0878 | -0.184 | -0.483 | -0.0799 | -0.0295 | -0.35 | -0.0356 | -0.151
4 | CC(C)CN1CCc2nc(-c3ccccc3)c3c(c2C1)CO[C@@H](C)C3 | 0.639 | 0.264 | -0.291 | 0.185 (inactive) | 0.929 | 1.16 | 0.383 | 1.05 | 0.512 | 0.0576 | 1.01 | -0.791 | 0.881 | 0.566 | 0.32 | -0.0285 | 0.0751 | -0.149 | 0.152 | 0.365
5 | COC(=O)[C@H](C)NC(=O)CCC1CC(OC(=O)NCc2cccc3ccccc23)CC2(CCCC(COC(=O)NCc3cccc(C(F)(F)F)c3)O2)O1 (stereo not given in full) | 0.988 | -0.0508 | -0.134 | -1.39 (inactive) | 0.908 | 0.611 | 0.473 | 0.677 | 0.303 | -0.108 | 1.32 | -0.548 | 0.925 | 1.1 | 0.269 | -0.0384 | -0.138 | -0.23 | 0.208 | 0.292
6 | C#CCCCON=C1C[C@@H](O)[C@@H](O)[C@@H]2[C@@H]3C(=O)N(CC)C(=O)[C@@H]3CC[C@H]12 | 0.581 | -0.189 | -0.267 | 0.385 (inactive) | 0.301 | -0.396 | 0.285 | -0.331 | 0.209 | -0.124 | 0.51 | -0.0718 | 0.278 | -0.0398 | -0.304 | -0.089 | -0.307 | -0.353 | 0.779 | 0.573
7 | CCN1C(=O)[C@H]2[C@H]3[C@H](O)[C@H](O)CC(=NOCC[C@@H]4C=C[C@H](OC(C)=O)[C@@H](COC(C)=O)O4)[C@@H]3CC[C@H]2C1=O | 0.0458 | -0.107 | -0.426 | -0.0787 (inactive) | 0.476 | 0.0008 | 0.498 | 0.38 | 0.476 | 0.079 | -0.263 | -1.04 | 0.736 | -0.207 | -0.225 | 0.0102 | 0.0899 | 0.029 | -0.359 | 0.391
8 | CO[C@H]1COC(=O)CCC[C@H](C)[C@H](OC)COC(=O)CC=C[C@@H]1C | 1.49 | -0.427 | -0.931 | -1.39 (inactive) | -0.0317 | 0.0951 | 0.822 | 1.04 | 0.872 | 1.43 | -1.46 | -1.34 | 0.804 | -0.294 | -1.2 | -0.156 | -0.138 | -0.258 | 0.307 | -0.0936
9 | CCOC(=O)CCN1C(=O)[C@H]2[C@H]3[C@H](O)[C@H](O)CC(=NNC(=O)OCc4ccc(OC)cc4)[C@H]3CC[C@H]2C1=O | 0.14 | 0.127 | 0.0124 | -0.352 (inactive) | -0.186 | 0.071 | 0.459 | 0.449 | 0.132 | 0.747 | 0.451 | -2.44 | 0.214 | -0.211 | -0.509 | 0.0243 | 0.0121 | 0.0236 | -0.176 | 0.354
10 | CCN1C(=O)[C@H]2[C@H]3[C@H](O)[C@H](O)CC(=NO[C@@H]4O[C@H](COC(C)=O)[C@@H](OC(C)=O)[C@H](OC(C)=O)[C@H]4OC(C)=O)[C@@H]3CC[C@H]2C1=O | 0.579 | 0.0594 | -0.601 | 0.5 (inactive) | 0.868 | 0.612 | 0.591 | 1.11 | 0.735 | -0.371 | 0.519 | -0.835 | 0.671 | -0.41 | -0.564 | 0.0151 | 0.126 | 0.166 | 0.256 | 0.721
11 | C[C@]12CCC3c4ccc(OCC5CO5)cc4CCC3C1CC[C@@H]2O (stereo not given in full) | 0.728 | 0.527 | 0.596 | 0.147 (inactive) | 0.457 | -0.309 | 0.182 | 0.239 | 0.0294 | 0.944 | 0.629 | -2.71 | 0.242 | 0.964 | 0.285 | -0.0346 | 0.0062 | 0.316 | 0.542 | 1.59
12 | COC(=O)[C@H](C)NC(=O)CC=C[C@@H](C)[C@@H]1C=C[C@H](O)[C@@H](CO)O1 | 0.141 | -0.607 | -1.28 | 0.386 (inactive) | 0.6 | 0.902 | 0.643 | 0.948 | 1.3 | 0.229 | 0.075 | -0.0833 | 1.14 | -0.698 | -1.35 | -0.0799 | -0.0474 | -0.0926 | 0.326 | -0.392
13 | CO[C@H]1C[C@@H]2C[C@H](O)CC(CC(=O)O[C@@H](C=CCC(C)C)C[C@@H]3CC[C@H](C)[C@@H](C1)O3)O2 | 1.02 | -0.205 | -0.594 | -0.278 (inactive) | 0.682 | 1.29 | 0.595 | 0.808 | 1.13 | 0.0531 | 1.27 | -0.763 | 0.748 | -0.126 | -0.468 | -0.0194 | 0.0815 | -0.447 | 0.536 | 1.63
14 | COC(=O)C(C(=O)OC)C1CCCC(=O)C1 (stereo not given) | 0.377 | -0.207 | -0.618 | -0.388 (inactive) | 0.755 | 0.772 | 0.399 | 0.508 | 0.978 | 0.151 | 0.549 | 0.593 | 0.576 | -0.385 | -0.645 | -0.104 | -0.107 | -0.0446 | 0.526 | 0.0087
